# Data taken from PubChem BioAssay (EPA / NIEHS).
# Results filed as inconclusive are left out. The source made the active and inactive calls. Rule for the calls: active = hit-call score of the fitted dose curve at least 0.9, where 1 is the maximum; inconclusive = response in the unintended direction; inactive = score below 0.9.
# What was measured:
# [1] = test system: bovine Histamine 1 Receptor (H1), gene 281231; test: NVS_GPCR_bH1: NovaScreen (NVS) G Protein-Coupled Receptor Assay for bovine Histamine 1 Receptor (H1) (AID 2283246)
# Method in brief: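 Radioligand displacement on bovine cerebellar membranes, 1 h after dosing, filter-based scintillation read-out; loss of signal vs DMSO. Duplicate single-concentration screen at 25 uM, then concentration-response up to 50 uM for hits.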
# [2] = biological target: human Adenosine A1 Receptor (AdoRA1), ADORA1 (gene 134) (UniProt P30542); test: NVS_GPCR_hAdoRA1: NovaScreen (NVS) G Protein-Coupled Receptor Assay for human Adenosine A1 Receptor (AdoRA1) (AID 2283254)
# Method in brief: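 Each chemical is first tested twice at 25 uM, actives later in dilution series, against a radioligand bound to human cortex membranes; after 1 h, filter-retained counts are compared with DMSO controls, lower signal indicating displacement.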
# [3] = biological target: Beta-2 adrenergic receptor (Homo sapiens) (UniProt P07550); test: NVS_GPCR_hAdrb2: NovaScreen (NVS) G Protein-Coupled Receptor Assay for human Adrenergic, Beta 2 Receptor (Adrb2) (AID 2283261)
# Method in brief: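 Filter-based radioligand binding using receptor prepared from CHO cells, 1 h incubation, scintillation counting. Primary screen in duplicate at 25 uM, actives retested in concentration series; loss of binding relative to DMSO.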
# [4] = biological target: Adenosine receptor A1 (Bos taurus) (UniProt P28190); test: NVS_GPCR_bAdoR_NonSelective: NovaScreen (NVS) G Protein-Coupled Receptor Assay for bovine Adenosine Receptor (AdoR), Non-selective Binding (AID 2283244)
# Method in brief: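 Bovine striatal membranes, radioligand displacement binding, 1 h after dosing, filter-based scintillation counting. Screened in duplicate at 25 uM, then concentration-response up to 50 uM; loss of specific binding relative to DMSO.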
# [5] = biological target: human Serotonin, 5-Hydroxytryptamine Receptor 5A (5HT5A), HTR5A (gene 3361) (UniProt P47898); test: NVS_GPCR_h5HT5A: NovaScreen (NVS) G Protein-Coupled Receptor Assay for human Serotonin, 5-Hydroxytryptamine Receptor 5A (5HT5A) (AID 2283251)
# Method in brief: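 Cell-free radioligand displacement binding on HEK293-derived membrane protein, 1 h incubation, filter-based scintillation counting. Primary screen in duplicate at 25 uM, actives followed in concentration series; loss of signal fitted versus DMSO.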
# [6] = biological target: human Serotonin, 5-Hydroxytryptamine Receptor 6 (5HT6), HTR6 (gene 3362) (UniProt P50406); test: NVS_GPCR_h5HT6: NovaScreen (NVS) G Protein-Coupled Receptor Assay for human Serotonin, 5-Hydroxytryptamine Receptor 6 (5HT6) (AID 2283253)
# Method in brief: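 Radioligand binding to 5HT6 in HEK293-derived membranes, cell-free, 1 h after dosing; bound ligand measured by filter-based scintillation counting. Primary screen in duplicate at 25 uM; actives retested in concentration series.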
# [7] = biological target: human Serotonin, 5-Hydroxytryptamine Receptor 7 (5HT7), HTR7 (gene 3363) (UniProt P34969); test: NVS_GPCR_h5HT7: NovaScreen (NVS) G Protein-Coupled Receptor Assay for human Serotonin, 5-Hydroxytryptamine Receptor 7 (5HT7) (AID 2283255);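 note: hits reduce specific radioligand binding relative to DMSO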
# Method in brief: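 Radioligand displacement on membranes from CHO cells expressing human 5HT7, 1 h incubation, filter-based scintillation counting. Primary screen used a single 25 uM concentration in duplicate; actives were followed up in concentration series.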
# [8] = biological target: human Adenosine A2a Receptor (AdoRA2a), ADORA2A (gene 135) (UniProt P29274); test: NVS_GPCR_hAdoRA2a: NovaScreen (NVS) G Protein-Coupled Receptor Assay for human Adenosine A2a Receptor (AdoRA2a) (AID 2283256)
# Method in brief: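 Cell-free radioligand binding on membranes from HEK293 expressing the receptor; competitive displacement read 1.5 h after dosing by filter-based scintillation counting. Primary screen in duplicate at 25 uM; actives followed in concentration series, with DMSO as baseline.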
# [9] = biological target: human Adrenergic, Beta 1 Receptor (Adrb1), ADRB1 (gene 153) (UniProt P08588); test: NVS_GPCR_hAdrb1: NovaScreen (NVS) G Protein-Coupled Receptor Assay for human Adrenergic, Beta 1 Receptor (Adrb1) (AID 2283258)
# Method in brief: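 Cell-free radioligand displacement on receptor from human neuroepithelioma cells; 2 h after dosing, filter-based scintillation counting. Primary screen in duplicate at 25 uM, actives retested in concentration series; loss of signal vs DMSO baseline.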
# [10] = biological target: human Adrenergic, Alpha 2c Receptor (Adra2C), ADRA2C (gene 152) (UniProt P18825); test: NVS_GPCR_hAdra2C: NovaScreen (NVS) G Protein-Coupled Receptor Assay for human Adrenergic, Alpha 2c Receptor (Adra2C) (AID 2283259)
# Method in brief: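 Radioligand binding on Sf9-expressed receptor membranes, 1 h after chemical dosing, filter-based scintillation read-out. Loss of binding fitted positively versus DMSO; primary duplicate screen at 25 uM, actives retested in concentration series.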
# [11] = biological target: Type-1 angiotensin II receptor (Homo sapiens) (UniProt P30556); test: NVS_GPCR_hAT1: NovaScreen (NVS) G Protein-Coupled Receptor Assay for human Angiotensin II receptor type 1 (AT1) (AID 2283263)
# Method in brief: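 Membranes from KAN-TS cells; radioligand competitive displacement, 3 h, filtration and scintillation counting. Single-point duplicate screen at 25 uM, then concentration-response up to 50 uM for hits; loss of signal fitted versus DMSO.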
# [12] = biological target: human Dopamine Receptor D4.4 (DRD4.4), DRD4 (gene 1815) (UniProt P21917); test: NVS_GPCR_hDRD4.4: NovaScreen (NVS) G Protein-Coupled Receptor Assay for human Dopamine Receptor D4.4 (DRD4.4) (AID 2283264)
# Method in brief: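 Radioligand displacement on human DRD4.4 from CHO-derived membranes, 1 hour incubation, bound counts read by filtration and scintillation. Primary screen in duplicate at 25 uM; actives followed up in concentration series.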
# [13] = test system: guinea pig Leukotriene B4 Receptor (LTB4), gene 100379538; test: NVS_GPCR_gLTB4: NovaScreen (NVS) G Protein-Coupled Receptor Assay for guinea pig Leukotriene B4 Receptor (LTB4) (AID 2283247)
# Method in brief: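 Radioligand displacement on guinea pig spleen membranes, filter-based scintillation counting 2 h after dosing. Primary duplicate single point at 25 uM; hits over threshold (e.g. 30% inhibition) run in concentration-response up to 50 uM, DMSO baseline.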
# [14] = biological target: human Adrenergic, Alpha 2A Receptor (Adra2A), ADRA2A (gene 150) (UniProt P08913); test: NVS_GPCR_hAdra2A: NovaScreen (NVS) G Protein-Coupled Receptor Assay for human Adrenergic, Alpha 2A Receptor (Adra2A) (AID 2283257)
# Method in brief: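 Radioligand filter-binding was run on HT29-derived membranes, cell-free, read by scintillation counting 1 h after dosing. Primary screening was in duplicate at 25 uM, with concentration series in follow-up. Loss of signal versus DMSO indicates displacement.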
# [15] = biological target: human Adrenergic, Beta 3 Receptor (Adrb3), ADRB3 (gene 155) (UniProt P13945); test: NVS_GPCR_hAdrb3: NovaScreen (NVS) G Protein-Coupled Receptor Assay for human Adrenergic, Beta 3 Receptor (Adrb3) (AID 2283262)
# Method in brief: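 Membranes from SK-N-MC cells pretreated with isoproterenol and 8-bromo-cAMP were used in a radioligand competitive displacement binding assay. Binding was read by filter-based scintillation counting 1 hour after dosing. Primary screening was in duplicate at 25 uM, with concentration series in follow-up.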
# [16] = biological target: guinea pig Leukotriene D4 Receptor (LTD4), CYSLTR1 (gene 100135514) (UniProt Q2NNR5); test: NVS_GPCR_gLTD4: NovaScreen (NVS) G Protein-Coupled Receptor Assay for guinea pig Leukotriene D4 Receptor (LTD4) (AID 2283248)
# Method in brief: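 Radioligand displacement on guinea pig lung membranes, 1 h incubation, filtration and scintillation counting; DMSO as negative control. Duplicate 25 uM primary screen, then singleton concentration-response up to 50 uM.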
# [17] = biological target: guinea pig Opioid, Kappa 1 Receptor (OpiateK), OPRK1 (gene 100135587) (UniProt P41144); test: NVS_GPCR_gOpiateK: NovaScreen (NVS) G Protein-Coupled Receptor Assay for guinea pig Opioid, Kappa 1 Receptor (OpiateK) (AID 2283252);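 note: radioligand displacement from kappa opioid receptor in guinea pig cerebellar membranes; active means reduced radioligand binding relative to DMSO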
# Method in brief: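 Guinea pig cerebellar membranes, radioligand displacement with filter-based scintillation counting, 2 h after dosing. Primary screen single concentration 25 uM in duplicate; actives retested in concentration series; loss of binding fitted versus DMSO.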
# [18] = biological target: human Serotonin, 5-Hydroxytryptamine Receptor 2A (5HT2A), HTR2A (gene 3356) (UniProt P28223); test: NVS_GPCR_h5HT2A: NovaScreen (NVS) G Protein-Coupled Receptor Assay for human Serotonin, 5-Hydroxytryptamine Receptor 2A (5HT2A) (AID 2283249)
# Method in brief: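 Human cortex membranes, cell-free radioligand binding; filter-based scintillation read 1.5 h after dosing. Duplicate screen at 25 uM first; displacement of specific binding (loss of signal) versus DMSO.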
# [19] = NVS_GPCR_bNPY_NonSelective: NovaScreen (NVS) G Protein-Coupled Receptor Assay for bovine Neuropeptide Y (NPY) Receptor, Non-selective Binding (AID 2283245)
# Method in brief: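 Bovine hippocampal membranes incubated 1 hour with radioligand and test chemical. Bound ligand measured by filter-based scintillation counting. Single-concentration screen at 25 uM in duplicate, then concentration-response up to 50 uM.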
# [20] = test system: guinea pig Muscarinic, Peripheral (Mperiperal) Receptor, Non-selective Binding, gene 100379235; test: NVS_GPCR_gMPeripheral_NonSelective: NovaScreen (NVS) G Protein-Coupled Receptor Assay for guinea pig Muscarinic, Peripheral (Mperiperal) Receptor, Non-selective Binding (AID 2283250)
# Method in brief: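 Guinea pig bladder membranes, radioligand binding read 1 h after dosing by filter scintillation counting; loss of signal vs DMSO. Primary duplicate screen at 25 uM, then concentration-response up to 50 uM.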
# Sequence of human Adenosine A1 Receptor (AdoRA1), ADORA1 (gene 134) (P30542 whole entry, looked up): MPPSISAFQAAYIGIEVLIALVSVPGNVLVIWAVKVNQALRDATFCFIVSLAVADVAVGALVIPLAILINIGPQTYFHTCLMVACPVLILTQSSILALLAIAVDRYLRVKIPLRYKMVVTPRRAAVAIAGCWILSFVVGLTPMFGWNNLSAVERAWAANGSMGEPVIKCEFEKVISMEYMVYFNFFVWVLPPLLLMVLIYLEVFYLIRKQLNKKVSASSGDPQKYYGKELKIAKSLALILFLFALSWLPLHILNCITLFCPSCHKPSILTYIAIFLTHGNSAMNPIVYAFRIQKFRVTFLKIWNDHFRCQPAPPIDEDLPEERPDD
# Sequence of human Adrenergic, Alpha 2A Receptor (Adra2A), ADRA2A (gene 150) (P08913 whole entry, looked up): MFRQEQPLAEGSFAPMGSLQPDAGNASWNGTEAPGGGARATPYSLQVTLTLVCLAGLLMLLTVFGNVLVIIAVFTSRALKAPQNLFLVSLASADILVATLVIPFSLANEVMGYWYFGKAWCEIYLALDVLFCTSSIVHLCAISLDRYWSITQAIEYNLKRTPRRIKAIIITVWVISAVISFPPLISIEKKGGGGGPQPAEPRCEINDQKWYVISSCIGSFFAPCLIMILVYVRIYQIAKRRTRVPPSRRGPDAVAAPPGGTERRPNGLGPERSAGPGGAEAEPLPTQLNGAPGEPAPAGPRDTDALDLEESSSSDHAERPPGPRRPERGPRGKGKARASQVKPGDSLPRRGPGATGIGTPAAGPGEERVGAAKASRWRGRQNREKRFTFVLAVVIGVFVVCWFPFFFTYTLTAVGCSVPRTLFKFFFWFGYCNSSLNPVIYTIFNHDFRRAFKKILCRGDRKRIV
# Sequence of human Serotonin, 5-Hydroxytryptamine Receptor 6 (5HT6), HTR6 (gene 3362) (P50406 whole entry, looked up): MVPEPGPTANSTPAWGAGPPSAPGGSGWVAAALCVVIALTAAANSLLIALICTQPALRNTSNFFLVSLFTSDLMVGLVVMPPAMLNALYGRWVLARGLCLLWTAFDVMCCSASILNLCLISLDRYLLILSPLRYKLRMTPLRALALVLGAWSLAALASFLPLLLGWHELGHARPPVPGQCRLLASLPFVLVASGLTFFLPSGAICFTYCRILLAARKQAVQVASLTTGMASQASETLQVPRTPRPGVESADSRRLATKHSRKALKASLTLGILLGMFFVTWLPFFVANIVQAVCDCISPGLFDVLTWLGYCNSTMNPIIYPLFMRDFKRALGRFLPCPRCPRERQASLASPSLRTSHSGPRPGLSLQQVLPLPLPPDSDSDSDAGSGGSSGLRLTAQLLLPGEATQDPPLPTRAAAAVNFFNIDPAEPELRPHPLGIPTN
# Sequence of human Serotonin, 5-Hydroxytryptamine Receptor 7 (5HT7), HTR7 (gene 3363) (P34969 whole entry, looked up): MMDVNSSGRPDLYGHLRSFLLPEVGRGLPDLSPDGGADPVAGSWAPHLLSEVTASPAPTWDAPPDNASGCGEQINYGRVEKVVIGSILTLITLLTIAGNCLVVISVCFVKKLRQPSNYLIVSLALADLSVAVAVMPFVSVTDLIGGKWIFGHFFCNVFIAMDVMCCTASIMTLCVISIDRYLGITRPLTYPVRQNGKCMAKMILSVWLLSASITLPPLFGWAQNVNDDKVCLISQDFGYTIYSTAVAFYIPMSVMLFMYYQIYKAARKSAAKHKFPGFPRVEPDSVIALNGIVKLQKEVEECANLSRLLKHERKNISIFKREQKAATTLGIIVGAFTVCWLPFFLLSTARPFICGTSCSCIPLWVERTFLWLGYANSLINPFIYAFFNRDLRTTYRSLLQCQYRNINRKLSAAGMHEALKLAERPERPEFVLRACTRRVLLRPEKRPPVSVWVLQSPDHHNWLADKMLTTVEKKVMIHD
# Sequence of guinea pig Opioid, Kappa 1 Receptor (OpiateK), OPRK1 (gene 100135587) (P41144 whole entry, looked up): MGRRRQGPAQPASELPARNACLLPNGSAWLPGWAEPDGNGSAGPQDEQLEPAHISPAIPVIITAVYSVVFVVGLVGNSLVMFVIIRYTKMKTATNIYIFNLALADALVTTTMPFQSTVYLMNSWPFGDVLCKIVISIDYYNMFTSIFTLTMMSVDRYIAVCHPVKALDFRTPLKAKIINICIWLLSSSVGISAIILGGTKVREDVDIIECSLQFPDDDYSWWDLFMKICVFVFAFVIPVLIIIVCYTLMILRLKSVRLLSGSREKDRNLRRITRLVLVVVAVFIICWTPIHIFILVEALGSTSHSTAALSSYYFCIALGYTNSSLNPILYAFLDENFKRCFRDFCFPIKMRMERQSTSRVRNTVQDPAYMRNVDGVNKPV
# Sequence of human Adrenergic, Alpha 2c Receptor (Adra2C), ADRA2C (gene 152) (P18825 whole entry, looked up): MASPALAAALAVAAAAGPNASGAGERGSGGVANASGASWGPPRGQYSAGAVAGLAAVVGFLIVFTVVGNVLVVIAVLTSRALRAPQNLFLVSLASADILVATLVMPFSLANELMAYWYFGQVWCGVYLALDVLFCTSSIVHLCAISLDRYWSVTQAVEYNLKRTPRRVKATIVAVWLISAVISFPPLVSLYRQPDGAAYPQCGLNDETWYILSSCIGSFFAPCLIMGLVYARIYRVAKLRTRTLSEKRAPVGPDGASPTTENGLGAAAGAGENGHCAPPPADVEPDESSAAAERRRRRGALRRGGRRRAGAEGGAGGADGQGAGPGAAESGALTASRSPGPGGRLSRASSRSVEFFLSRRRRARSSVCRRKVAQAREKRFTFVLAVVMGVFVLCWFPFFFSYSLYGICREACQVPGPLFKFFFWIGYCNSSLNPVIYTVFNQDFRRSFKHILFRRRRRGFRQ
# Sequence of human Adenosine A2a Receptor (AdoRA2a), ADORA2A (gene 135) (P29274 whole entry, looked up): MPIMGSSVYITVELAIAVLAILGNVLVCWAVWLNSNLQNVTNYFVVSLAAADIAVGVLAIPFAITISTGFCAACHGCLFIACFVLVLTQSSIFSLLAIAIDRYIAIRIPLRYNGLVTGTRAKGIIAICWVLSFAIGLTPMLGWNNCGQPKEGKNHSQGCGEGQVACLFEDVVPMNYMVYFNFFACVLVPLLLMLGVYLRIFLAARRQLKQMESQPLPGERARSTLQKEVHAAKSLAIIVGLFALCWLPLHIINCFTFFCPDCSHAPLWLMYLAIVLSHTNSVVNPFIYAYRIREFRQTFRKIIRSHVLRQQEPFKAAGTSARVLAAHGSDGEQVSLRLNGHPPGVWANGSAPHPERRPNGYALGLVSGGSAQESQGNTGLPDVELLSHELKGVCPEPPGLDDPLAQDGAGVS
# Sequence of human Dopamine Receptor D4.4 (DRD4.4), DRD4 (gene 1815) (P21917 whole entry, looked up): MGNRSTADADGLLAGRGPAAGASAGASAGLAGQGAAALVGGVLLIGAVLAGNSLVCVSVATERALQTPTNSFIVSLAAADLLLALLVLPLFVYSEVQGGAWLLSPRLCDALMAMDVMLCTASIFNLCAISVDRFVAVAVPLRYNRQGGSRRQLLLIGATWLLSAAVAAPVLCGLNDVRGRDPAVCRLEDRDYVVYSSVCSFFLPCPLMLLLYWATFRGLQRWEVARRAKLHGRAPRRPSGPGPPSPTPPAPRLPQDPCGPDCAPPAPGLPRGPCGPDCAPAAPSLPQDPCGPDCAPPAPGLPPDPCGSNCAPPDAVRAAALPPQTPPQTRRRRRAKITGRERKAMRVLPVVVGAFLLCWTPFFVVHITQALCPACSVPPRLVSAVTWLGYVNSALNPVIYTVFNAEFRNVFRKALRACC
# Sequence of human Adrenergic, Beta 3 Receptor (Adrb3), ADRB3 (gene 155) (P13945 whole entry, looked up): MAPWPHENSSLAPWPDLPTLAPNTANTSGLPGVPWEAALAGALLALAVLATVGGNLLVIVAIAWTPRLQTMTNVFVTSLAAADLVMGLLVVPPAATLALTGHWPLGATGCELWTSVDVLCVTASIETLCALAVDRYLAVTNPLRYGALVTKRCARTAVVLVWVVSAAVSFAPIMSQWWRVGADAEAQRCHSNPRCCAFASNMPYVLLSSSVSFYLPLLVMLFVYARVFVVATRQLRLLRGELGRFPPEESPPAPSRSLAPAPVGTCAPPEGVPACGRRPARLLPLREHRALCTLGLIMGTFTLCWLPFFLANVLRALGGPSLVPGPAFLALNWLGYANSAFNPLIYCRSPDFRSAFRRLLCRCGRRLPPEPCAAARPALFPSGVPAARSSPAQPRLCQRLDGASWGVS
# Sequence of human Serotonin, 5-Hydroxytryptamine Receptor 5A (5HT5A), HTR5A (gene 3361) (P47898 whole entry, looked up): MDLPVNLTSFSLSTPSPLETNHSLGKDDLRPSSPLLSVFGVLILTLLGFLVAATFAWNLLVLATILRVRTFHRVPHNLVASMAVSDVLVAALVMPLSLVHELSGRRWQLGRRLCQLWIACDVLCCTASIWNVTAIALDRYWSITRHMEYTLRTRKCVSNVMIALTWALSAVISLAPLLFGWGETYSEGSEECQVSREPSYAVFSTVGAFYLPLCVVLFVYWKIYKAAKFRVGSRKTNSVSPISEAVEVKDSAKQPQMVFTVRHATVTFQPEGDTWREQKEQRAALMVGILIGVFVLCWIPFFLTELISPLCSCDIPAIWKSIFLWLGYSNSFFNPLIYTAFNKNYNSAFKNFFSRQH
# Sequence of human Adrenergic, Beta 1 Receptor (Adrb1), ADRB1 (gene 153) (P08588 whole entry, looked up): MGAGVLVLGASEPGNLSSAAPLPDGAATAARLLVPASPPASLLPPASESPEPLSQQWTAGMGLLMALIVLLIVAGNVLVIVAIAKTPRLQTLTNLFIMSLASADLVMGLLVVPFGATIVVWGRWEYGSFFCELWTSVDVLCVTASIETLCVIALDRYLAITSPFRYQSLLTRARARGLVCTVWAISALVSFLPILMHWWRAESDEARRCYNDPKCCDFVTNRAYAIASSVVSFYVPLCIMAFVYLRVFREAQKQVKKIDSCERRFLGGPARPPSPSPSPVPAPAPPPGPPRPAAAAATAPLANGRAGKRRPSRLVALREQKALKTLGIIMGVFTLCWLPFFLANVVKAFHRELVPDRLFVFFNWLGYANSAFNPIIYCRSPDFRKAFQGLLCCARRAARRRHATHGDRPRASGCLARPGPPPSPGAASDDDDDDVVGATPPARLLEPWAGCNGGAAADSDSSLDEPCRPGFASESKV
smiles,measurement,setting,value
NC(=O)N1c2ccccc2C=Cc2ccccc21,outcome,[1],inactive
same,AC50,[2],7.33 µM (active)
CC(C)CCCCCCOC(=O)C1CCCCC1C(=O)OCCCCCCC(C)C (stereo not given),outcome,[3],inactive
C=CCc1cc(S(=O)(=O)c2ccc(O)c(CC=C)c2)ccc1O,AC50,[4],16.7 µM (active)
same,AC50,[5],25 µM (active)
same,AC50,[6],0.0408 µM (active)
same,AC50,[2],3.19 µM (active)
same,AC50,[7],9.39 µM (active)
same,AC50,[8],15.6 µM (active)
same,AC50,[9],20.1 µM (active)
same,AC50,[10],8.06 µM (active)
same,AC50,[11],17.1 µM (active)
same,AC50,[12],25 µM (active)
CC[C@H](C)C(=O)O[C@H]1C[C@H](O)C=C2C=C[C@H](C)[C@H](CC[C@@H](O)C[C@@H](O)CC(=O)O)[C@H]21,AC50,[13],0.328 µM (active)
O=C(NO)C1(NS(=O)(=O)c2ccc(Oc3ccc(F)cc3)cc2)CCOCC1,AC50,[13],7.03 µM (active)
same,AC50,[14],25 µM (active)
same,AC50,[12],25 µM (active)
O=c1[nH]cnc2c1ncn2[C@H]1CC[C@@H](CO)O1,outcome,[12],inactive
CCc1ccc(O)c(C(C)(C)C)c1,outcome,[8],inactive
OCC(CO)(CO)CO,outcome,[1],inactive
same,outcome,[15],inactive
CCCCCCCC/C=C\CCCCCCCC(=O)OC[C@@H](O)[C@H]1OC[C@H](O)[C@H]1O,AC50,[9],43.1 µM (active)
CC(C)c1nnc2ccc(-c3ocnc3-c3cc(F)ccc3F)cn12,outcome,[16],inactive
O=S(=O)(O)c1ccc(N=Nc2c(O)ccc3cc(S(=O)(=O)O)ccc23)cc1,outcome,[5],inactive
same,outcome,[17],inactive
same,outcome,[2],inactive
same,outcome,[7],inactive
same,AC50,[8],35 µM (active)
same,outcome,[14],inactive
same,AC50,[12],32 µM (active)
CCn1nc(C)c2c1C(=O)NCC(c1ccc(O)cc1)=N2,outcome,[18],inactive
same,outcome,[17],inactive
same,outcome,[6],inactive
same,outcome,[2],inactive
same,AC50,[7],25 µM (active)
same,AC50,[8],10.2 µM (active)
same,outcome,[14],inactive
same,outcome,[10],inactive
same,outcome,[15],inactive
CC(C)C(=O)Nc1ccc([N+](=O)[O-])c(C(F)(F)F)c1,outcome,[19],inactive
same,AC50,[6],4.5 µM (active)
same,outcome,[2],inactive
CCCC(CCC)C(=O)O,outcome,[19],inactive
COc1cc(C(C)C)c2c(c1)S(=O)(=O)N(COc1cc(=O)n3cccc(OCCN4CCCCC4)c3n1)C2=O,outcome,[19],inactive
same,AC50,[20],2.22 µM (active)
same,AC50,[17],5.55 µM (active)
same,AC50,[6],2.55 µM (active)
same,AC50,[14],2.83 µM (active)
same,AC50,[10],0.424 µM (active)
OCc1c[nH]c2ccccc12,outcome,[8],inactive
